Screening results deposited in PubChem by National Center for Advancing Translational Sciences (NCATS).
PK Bst: Pyruvate Kinase | purified pyruvate kinase, luminescence ATP production; ribose 5-phosphate activator present at AC10 | Potency, µM | AID 361, 2006 | 51,000 compounds, 1.2% hits; in the data active = potency below about 11 µM; inconclusive = mostly about 12 µM to 25 µM;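 the screen sought inhibitors and activators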;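 note: scaled between full activation by ribose 5 phosphate and full inhibition by luteolin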
GBA mod: Glucocerebrosidase; Potency, µM; 48,000 compounds, 1.1% hits; Lysosomal acid glucosylceramidase (Homo sapiens), P04062; purified enzyme, resorufin glucoside fluorescence (screen aimed at inhibitors), 20 min; AID 360, 2006; in the data active = potency below about 15 µM; inconclusive = mostly about 16 µM to 33 µM;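 note: the screen sought inhibitors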
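Compounds titrated against 0.2 nM normal enzyme, 30 uM resorufin beta-D-glucopyranoside substrate, citrate/phosphate buffer with taurocholate and tween-20, pH 5.9. Reaction ran 20 min at room temperature; fluorescence (Ex 548/Em 600) gave AC50.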
USP2a inhib: qHTS Assay for Inhibitors of Ubiquitin-specific Protease USP2a. Ubiquitin carboxyl-terminal hydrolase 2 (Homo sapiens), O75604. USP2a enzymatic assay, qHTS inhibition. Potency, µM (highest dose often 38.3 µM), without a hit: top-dose activity change, negative = inhibition, actives largely listed as inhibitors. 60,000 compounds, 0.1% hits; note: nearly all actives have a fitted effect of over 60% in size
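20 nM USP2 core + cpd, 30 min RT; add 20 nM Ub-PLA2/20 uM NBD C6-HPC; read Ex460/Em535 at 0 h and 2.5 h. Normalized to NEM; qHTS curve fit/classification.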
HEK293 cAMP cs: qHTS Assay for Agonists of the Thyroid Stimulating Hormone Receptor: Activators of Intracellular cAMP Concentrations in Parental HEK 293. parental HEK293 CNG cAMP sensor, membrane potential fluorescence. Potency, µM (titrated, usually from 57.1 µM), inactives show at the top dose activation, actives largely listed as activators. 73,000 compounds, 2.5% hits. AID 938, 2007; note: % of control where 0% means no effect; nearly all actives have a fitted effect of over 55% in size
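Parental HEK 293 cells stably expressing a cAMP-gated CNG channel were loaded with membrane potential dye containing 100 uM RO 20-1724 for 60 min. Compound added for 30 min; depolarization read as fluorescence intensity at 590 nm.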
UbGFP stabilizer: Ubiquitin-GFP Assay; Ubiquitin-GFP reporter cells, proteasome inhibition, GFP fluorescence; response scale: untreated = 0%, 10 µM MG-132 = 100%; Potency, µM (top dose mostly 45.9 µM), for the others: top-dose activation (GFP accumulation), hits mostly activators; 67,000 tested, under 10 active; AID 526, 2006; active = well fitted activation curve with a large enough effect, not every such curve was filed as active; inconclusive = small, poorly fitted or top-dose-only effect, or another doubt; inactive = no such curve, though single readings can be large or run the other way
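U2OS Ub(G76V)-GFP reporter; O/N plating, 0.5% FBS; cpd 46 uM–2.9 nM, 4 h, 37 °C; GFP+ cell count, 488/515 nm; norm. to basal vs 10 uM MG-132; CRC fit.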
TSHR ag: qHTS Assay for Agonists of the Thyroid Stimulating Hormone Receptor; Potency, µM (doses to about 57.1 µM), for inactives: at the top dose activation, hits mostly activators; 73,000 compounds, 0.48% hits; HEK293-CNG-TSHR cells (CNG channel as cAMP sensor), membrane potential dye, cAMP; Thyrotropin receptor (Homo sapiens), P16473; active = well fitted activation curve with a large enough effect in the main read-out, with a control signal flat, not every such curve was filed as active; inconclusive = small, poorly fitted or top-dose-only effect, or a change in a side signal; inactive = no such curve, though single readings can be large or run the other way; % of control where 0% means no effect;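 note: the control signal comes from parental cells without the receptor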
Target sequence (P16473 whole entry, looked up): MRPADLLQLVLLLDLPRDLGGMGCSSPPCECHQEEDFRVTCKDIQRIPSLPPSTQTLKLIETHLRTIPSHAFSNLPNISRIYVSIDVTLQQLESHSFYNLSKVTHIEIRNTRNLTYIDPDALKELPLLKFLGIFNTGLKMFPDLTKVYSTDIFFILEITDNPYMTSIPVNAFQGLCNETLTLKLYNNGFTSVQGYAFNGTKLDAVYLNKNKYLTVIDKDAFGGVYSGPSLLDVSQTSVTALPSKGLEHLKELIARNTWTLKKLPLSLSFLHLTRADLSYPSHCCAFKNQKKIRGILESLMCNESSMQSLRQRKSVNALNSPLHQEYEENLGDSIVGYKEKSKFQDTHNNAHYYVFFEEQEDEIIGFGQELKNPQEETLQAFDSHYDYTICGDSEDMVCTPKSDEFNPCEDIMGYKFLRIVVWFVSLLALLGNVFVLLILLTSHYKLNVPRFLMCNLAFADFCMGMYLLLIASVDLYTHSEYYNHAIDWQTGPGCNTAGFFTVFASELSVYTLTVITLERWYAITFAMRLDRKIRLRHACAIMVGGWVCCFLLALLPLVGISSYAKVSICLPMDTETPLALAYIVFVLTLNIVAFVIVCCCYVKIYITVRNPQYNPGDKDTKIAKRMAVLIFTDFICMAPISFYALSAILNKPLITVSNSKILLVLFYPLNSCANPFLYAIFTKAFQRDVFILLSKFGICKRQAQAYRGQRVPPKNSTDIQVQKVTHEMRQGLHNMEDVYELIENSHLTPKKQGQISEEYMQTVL
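HEK 293 cells stably expressing TSHR and a cAMP-gated CNG channel; parental CNG-only cells as counterscreen. Cells preloaded 60 min with membrane potential dye plus 100 uM RO 20-1724, then compound 30 min; fluorescence read at 590 nm.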
Starred values were filed as active, the others as inactive; i = inactive; ? = inconclusive; nt = no result given; [ ] = another dose, or the depositor's remark. Hits are enriched below; roughly 4.1% of the tested compounds scored in any of these assays. Unless noted, calls come from the whole dose curve; as a rule, active = well fitted curve in the direction sought with a large enough effect; inconclusive = small, poorly fitted or top-dose-only effect, or another doubt; inactive = no such curve, though single readings can be large; an effect the other way counts as inactive or inconclusive. Potency is the fitted concentration of half-maximal effect.

SMILES	PK Bst	GBA mod	USP2a inhib	HEK293 cAMP cs	UbGFP stabilizer	TSHR ag
CCOC(=O)N1CC=C2C(C#N)=C(N)C(C#N)(C#N)[C@H](c3ccc(OC(C)C)c(OCC)c3)[C@H]2C1	>57	>77	23%	13%	nt	3%
COc1ccccc1OCCn1cc(C(=O)c2ccco2)c2ccccc21	>57	?	-12%	25µM*	0%	?
COc1ccc2[nH]cc(CCNc3ncncc3-c3ccccc3Cl)c2c1	nt	nt	135%	?	3%	?
Cn1cccc1C(=O)N1CCC[C@@]2(CCN(C(c3ccccc3)c3ccccc3)C2)C1	nt	nt	44%	10µM*	-9%	?
CC(C)C1COc2cc3oc(=O)ccc3cc2O1 (centres undefined)	nt	nt	-8%	nt	nt	nt
CN1/C(=C\C(=O)COc2ccc3c(c2)OCO3)C(C)(C)c2ccccc21	>57	>77	15%	32µM*	1%	?
CC(C)(C)n1ncc2c(=O)n(CC(=O)OCc3ccccc3)cnc21	0.54*	>77	2%	19%	-6%	20%
COc1ccc(-c2nc(=S)[nH][nH]2)cc1	nt	nt	-2%	-18%	-6%	-1%
COc1cc(C(=O)Oc2ccccc2N)cc(OC)c1OC	nt	nt	2%[7.66 µM]	-1%[11.4 µM]	19%[9.17 µM]	3.2µM*
CCOc1ccccc1-n1c(SCC(=O)Nc2nccs2)nnc1-c1ccoc1C	>57	>77	15%	13µM*	-1%	?
CCOC(=O)CSc1nc2c(sc(=S)n2Cc2ccco2)c(=O)n1-c1ccccc1	>57	?	26%	1.3µM*	nt	?
CCOC(=O)CCN1C(=O)[C@H]2[C@H]3[C@H](O)[C@H](O)C/C(=N/NC(=O)OCC)[C@H]3CC[C@@H]2C1=O	nt	nt	nt	6%[11.4 µM]	nt	3%[11.4 µM]
Brc1ccc(-c2cnnc(N3CCCC3)n2)cc1	2.4*	nt	nt	nt	nt	nt
COc1ccc(-c2cc(C(=O)OCC(=O)N(C)C)c3ccccc3n2)cc1	9.8*	>77	?	13%	-2%	12%
CCOC(=O)COc1ccc2c(c1)c(C(=O)OCC)c(C)n2CC	>57	?	-4%	10%	-6%	23%
Cc1cc(NC(=O)COC(=O)c2cccc(S(=O)(=O)N3CCOCC3)c2)no1	>57	>77	-1%	2%	-4%	-3%
COCCn1c(N)c(C(=O)Nc2sc3c(c2C(=O)OC)CCCC3)c2nc3ccccc3nc21	>57	7.6*	0%	3%	-5%	-22%
COc1ccc(-c2noc(-c3cc(C)cc(C)c3)n2)cc1OC	nt	nt	nt	2%	0%	3%
O=C(c1cnccn1)N1CCC2(CC1)CN(Cc1cc(C(F)(F)F)cc(C(F)(F)F)c1)C2	nt	nt	40%	26%	0%	20%
CN1CCC(n2[nH]c(-c3ccccc3)c(Cc3ccccc3)c2=O)CC1	nt	nt	nt	17%[11.4 µM]	-2%[9.17 µM]	8%[11.4 µM]
O=S(=O)(c1ccc2c(c1)OCCO2)N1CCC(n2cnc3cc(F)ccc32)CC1	>57	nt	54%	24%	-2%	5%
CCCCN(CCCC)S(=O)(=O)c1ccc(C(=O)Nc2nnc(COC)o2)cc1	>57	?	37%	14%	-4%	10%
COC(=O)c1ccccc1NC(=O)COC(=O)c1cccnc1	>57	>77	-2%	12%	-1%	3%
O=C(O)[C@@H]1[C@H](C(=O)O)[C@H]2C(=O)C=C[C@H]1N2Cc1ccccc1	nt	nt	nt	0%[11.4 µM]	-3%[9.17 µM]	-1%[11.4 µM]
Cn1cc(-c2nc3cnc(Oc4ccccc4)nc3n(C)c2=O)c2ccccc21	nt	nt	?	11%	-5%	10%
SMILES	PK Bst	GBA mod	USP2a inhib	HEK293 cAMP cs	UbGFP stabilizer	TSHR ag
CC1CCCC(C)N1C(=O)c1cc(-c2cccs2)on1 (centres undefined)	>57	>77	-14%	16%	-3%	20µM*
C[C@@H](NC(=O)C1(N)CCCC1)C(=O)O	nt	nt	nt	-3%[11.4 µM]	-6%[9.17 µM]	6%[11.4 µM]
COc1cccc(OC)c1C(=O)Nn1c(C2CCC2)nc2ccccc2c1=O	>57	>77	0%	25µM*	-7%	?
O=C(CCCCCCCCCCCCC1CCCC1)Nc1ccc(S(=O)(=O)c2ccc(NC(=O)CCCCCCCCCCCCC3CCCC3)cc2)cc1	nt	nt	25µM*	nt	nt	nt
O=C1c2ccccc2C(Nc2ccc(Cl)cn2)N1c1ccccn1 (centres undefined)	nt	nt	nt	16µM*	3%	?
Cc1ccc(OCC(=O)Nc2ccc(-c3nc4ncccc4o3)cc2)c(C)c1	>57	>77	30%	29%	-4%	16µM*
COCCOc1ccc(C(F)(F)F)cc1Nc1nc2ccccc2o1	>57	i	16%	-13%	1%	13µM*
Cc1ccc(-n2c(SCC(=O)Nc3ccc4c(c3)OCCO4)nnc2-c2ccco2)cc1	>57	>77	26%	23%	1%	25µM*
O=C(O)c1ccccc1NS(=O)(=O)c1cccc2ccccc12	nt	nt	nt	-8%	nt	5%
CCC[C@@H]1C[C@@]1(CCC)C(NP(=O)(c1ccccc1)c1ccccc1)c1ccc(Cl)cc1 (some centres undefined)	nt	nt	nt	13µM*	nt	?
CN(C)Cc1ccccc1-c1cc(N(C)C)ncn1	nt	nt	-14%	3%	-4%	3%
O=C1Nc2ccccc2[C@]1(O)Cc1ccccn1	nt	nt	nt	-3%[11.4 µM]	4%[9.17 µM]	-3%[11.4 µM]
Cc1ccc(OCCSc2cc(C)nc(N)n2)cc1	nt	nt	11%	?	-10%	?
Cc1cc2nc(-c3cccnc3SCC(=O)NCc3ccco3)[nH]c2cc1C	3.9*	>77	242%	18%	-6%	4%
CCNc1ncc2nc(-c3ccc(OC)cc3)c(=O)n(-c3ccc(OC)cc3)c2n1	nt	nt	44%	32µM*	13%	?
Cc1ccnc(NC(=O)C2CCN(S(=O)(=O)c3cccc4nsnc34)CC2)c1	i	>77	8%	-3%	10%	-6%
CCOc1ccc(Nc2cc(C)nc(-n3nc(C)cc3C)n2)cc1	6.3*	>77	8%	?	2%	?
CC1(C)COCN1COC1CCCCC1	nt	nt	nt	4%[11.4 µM]	-6%[9.17 µM]	-1%[11.4 µM]
c1ccc(CC2CCN(C(c3cccs3)c3nnnn3C3CCCC3)CC2)cc1 (centres undefined)	>57	nt	-3%	?	8%	?
CCC1CCc2c(sc3ncnc(N4CCOCC4)c23)C1 (centres undefined)	i	nt	0%	32µM*	-2%	?
O=C(O)CCCC[C@@H]1SC[C@H]2NC(=O)N[C@H]12	nt	nt	nt	-3%	-2%	-2%
Clc1ccccc1/C=C\c1ccnc2ccccc12	nt	nt	nt	18%[11.4 µM]	-1%[9.17 µM]	4%[11.4 µM]
